# GPR151 ag – activators of human GPR151 | Q8TDV0 | PathHunter beta-arrestin GPR151 cells, luminescence | activation, % at 11.2 µM | 1% of 650,000 active | AID 1508602; in the data active means activation above about 4.9%;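 further: 0% = median of compound wells and 100% = cells with positive control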
# MITF inh – blocks human microphthalmia-associated transcription factor; AlphaScreen MITF homodimerization, bead proximity signal; inhibition, % at 2.6 µM; 0.91% of 650,000 active; AID 1259374; in the data active means inhibition above about 50%;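 further: 0% = vehicle wells with protein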
# FBW7 activator – human FBW7 E3 ligase activation, primary screen. AlphaScreen FBW7–phospho-cyclin E peptide binding, activator screen. normalized activity (activation), % at 26.1 µM. 0.13% of 650,000 active. AID 1259310; in the data active means normalized activity above about 1.9%;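 further: purified mutant Fbw7 with reduced substrate affinity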
# Target sequence (Q969H0 whole entry, looked up): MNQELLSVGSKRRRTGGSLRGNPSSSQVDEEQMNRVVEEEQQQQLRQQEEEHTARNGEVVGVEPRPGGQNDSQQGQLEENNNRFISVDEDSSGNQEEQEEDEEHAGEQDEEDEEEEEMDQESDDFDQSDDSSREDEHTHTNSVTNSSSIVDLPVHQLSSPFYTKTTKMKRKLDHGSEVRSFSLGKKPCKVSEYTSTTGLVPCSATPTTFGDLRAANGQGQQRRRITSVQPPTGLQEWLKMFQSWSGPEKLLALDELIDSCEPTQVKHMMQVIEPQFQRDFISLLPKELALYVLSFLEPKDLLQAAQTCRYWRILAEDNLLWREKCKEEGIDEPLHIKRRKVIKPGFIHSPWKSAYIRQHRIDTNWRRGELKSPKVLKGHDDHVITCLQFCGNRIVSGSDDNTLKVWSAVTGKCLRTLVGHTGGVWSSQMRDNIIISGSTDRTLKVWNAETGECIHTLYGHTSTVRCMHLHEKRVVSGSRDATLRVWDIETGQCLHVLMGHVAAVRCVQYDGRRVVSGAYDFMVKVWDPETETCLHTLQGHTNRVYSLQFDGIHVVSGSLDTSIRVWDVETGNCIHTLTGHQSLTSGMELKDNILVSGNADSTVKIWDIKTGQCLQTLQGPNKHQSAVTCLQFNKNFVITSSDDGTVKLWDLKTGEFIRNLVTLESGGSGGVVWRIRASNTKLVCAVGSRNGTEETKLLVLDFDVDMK
# TEAD-YAP block – TEAD-YAP interaction inhibition; HEK-TIYL cells, TEAD-Gal4/YAP UAS-luciferase luminescence; inhibition, % at 9.12 µM; 1.4% of 640,000 active; in the data active means inhibition above about 32%;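 further: 0% = median of test compound wells and 100% = reference inhibitor wells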
# GPR151 conf act – human GPR151 activation, confirmation screen | activation, % at 11.2 µM | AID 1508609 | 6,700 tested, under 10 active | shares compounds with GPR151 ag | GPR151 PathHunter beta-arrestin cells, luminescence, 90 min; % of EA-reagent control over plate median;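 active means mean percent activation across replicates above the confirmation screen cutoff of 4.91%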
# GPR119 ag – activates human GPR119 in a GPR151 counter-screen. shares compounds with GPR151 ag. GPR119 PathHunter beta-arrestin cells, luminescence, 90 min; 0 = compound-well median, 100 = enzyme-acceptor control. activation, % at 11.2 µM. 0.3% of 6,700 active. AID 1508611;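 active means mean percent activation in the counterscreen above 29.09%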;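 further: counterscreen on off-target GPR119 to flag nonselective hits from the GPR151 activator screen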
# * marks the source's active call; other numbers are inactive results; . = no result given; ! = a repeat was not active. Shown are actives, neighbours in structure and some others; about 3.5% of the full set was active somewhere.
SMILES,GPR151 ag,MITF inh,FBW7 activator,TEAD-YAP block,GPR151 conf act,GPR119 ag
Cc1ccccc1N(CC(=O)NC(C)(C)C)C(=O)CCC(=O)Nc1nccs1,5.7*,8.2,0.1,-0.3,-0.8,-12.3
COCCNC(=O)C1CCC(CNS(=O)(=O)c2ccc(OC)cc2)CC1 (stereo not drawn),6.0*,5.8,0.2,5.0,-0.2,7.9
COc1cc2c(cc1NC(=O)c1cccc([N+](=O)[O-])c1)oc1ccccc12,6.9*,8.0,0.0,-1.2,0.8,0.2
COC(=O)C1=C(C)NC2=C(C(=O)CCC2)C1c1ccccc1OCc1ccccc1 (stereo not drawn),0.3,-11.0,-0.3,0.6,.,.
CCN(CC)C(=O)C1CCCN(c2nccc(Nc3ccccc3)n2)C1 (stereo not drawn),-1.5,6.1,0.0,1.5,.,.
CCOC(=O)N1CCN(c2c(NCCN3CCCC3)c(=O)c2=O)CC1,5.5*,1.1,-0.1,-6.4,1.4,9.7
CCN(CC)c1ccc(C(=O)NCCO)cc1,0.5,14.4,0.3,-9.2,.,.
CCN(C1=C(Cl)C(=O)N(c2ccccc2)C1=O)c1ccccc1,-0.2,7.3,-0.2,6.1,.,.
CCOc1ccc(C2Nc3ccccc3-c3nnc(SCc4ccccc4F)nc3O2)cc1OC (stereo not drawn),5.8*,9.7,-0.2,-3.1,-0.3,15.4
COc1ccc(NC(=O)COc2ccc(Cl)cc2)cc1NC(=O)c1ccco1,6.0*,-1.6,-0.1,5.7,-0.1,-2.8
Cc1cc(C(=O)N(CCCN(C)C)c2nc3ccccc3s2)n(C)n1,0.2,6.8,0.0,-9.6,.,.
O=C(Nc1ccccc1F)C1CCN(C(=O)c2ccc(F)cc2)CC1,0.7,-3.8,0.1,9.2,.,.
COCCCn1c(=O)[nH]c2ncc(-c3ccccc3)nc21,-0.5,-4.8,-0.5,9.1,.,.
O=c1cc(Nc2ccc3c(c2)OCO3)[nH]c(=O)n1-c1ccc(Br)cc1,22.2*,9.2,0.0,3.7,-0.2,4.0
CC(=O)Nc1ccc(NC(=O)CSc2ncnc3c2cnn3-c2ccc(C)cc2C)cc1,5.2*,3.4,-0.2,10.0,0.1,7.9
N#Cc1ccc(OCC(=O)OCC(=O)Nc2ncc(Cl)cc2Cl)cc1,5.6*,-4.4,-0.2,0.1,-0.4,-8.1
Fc1ccc(C(c2nnnn2Cc2ccco2)N2CCN(Cc3ccccc3)CC2)cc1 (stereo not drawn),5.8*,-0.8,-0.2,-2.0,0.1,-1.8
O=C(CSc1nnnn1C1CCCCC1)c1ccccc1,0.0,5.5,0.1,-1.2,.,.
CCSc1nnc(NC(=O)Cn2cnc3ccccc3c2=O)s1,-1.4,0.5,0.1,-4.7,.,.
CCCSc1nnc2c(n1)OC(c1ccc(F)cc1)Nc1ccccc1-2 (stereo not drawn),-1.8,-6.1,0.1,-80.2,.,.
C=CCNC(=O)/C(=C\c1ccc(OC)cc1)NC(=O)c1ccc(Br)cc1,-0.9,10.5,0.0,3.5,.,.
Cc1cc(C)n(-c2nc(-c3ccc(Br)cc3)cs2)n1,-0.5,-8.5,0.2,-10.6,.,.
COc1ccc(-n2c(C)cc(/C=c3\sc4nc5ccccc5n4c3=O)c2C)cc1,-1.0,1.6,0.4,12.2,.,.
O=C(CSc1cccc[n+]1[O-])N1CCCCCC1,2.4,2.4,0.1,1.9,.,.
COCCCN1C(=O)c2ccccc2CC1(C)C(=O)NC1CCCCCC1 (stereo not drawn),5.6*,-7.2,-0.1,-3.6,-0.1,-3.4
SMILES,GPR151 ag,MITF inh,FBW7 activator,TEAD-YAP block,GPR151 conf act,GPR119 ag
CN(C)/C=C1/C(=O)N(c2nc3ccccc3s2)N=C1c1ccccc1,0.0,0.2,0.2,4.9,.,.
CCOc1ccc(NC2=CC(=O)C=CC2=O)cc1,5.8*,26.0,-0.4,7.9,0.3,-1.6
CCOc1ccc(CC(=O)Nc2ccccc2)cc1OCC,-0.8,-6.6,-0.1,-11.6,.,.
COc1ccccc1-n1nc(C(=O)Nc2ccc(Cl)cn2)c2ccccc2c1=O,7.6*,12.5,0.4,4.6,0.3,3.7
CN1CCc2c1nc1ccccc1c2NC(=O)C12CC3CC(CC(C3)C1)C2,0.9,11.7,0.0,1.7,.,.
O=C(Nc1cccc(Cl)c1)c1cc(-c2cccs2)on1,-0.1,14.7,0.1,-17.3,.,.
COc1cccc(CNC(=O)c2ccc3c(c2)NC(=O)C(CSCc2ccc(Cl)cc2)N3)c1 (stereo not drawn),0.2,12.1,0.4,1.7,.,.
Cc1ccc(C(C)C)c(OCC(O)CN2CCSCC2)c1 (stereo not drawn),-1.8,-2.3,-0.1,1.6,.,.
O=C(NC(=S)Nc1ncccc1O)c1ccccc1Br,7.6*,-4.2,-0.1,-85.1,0.0,-7.7
CC(C)OC(=O)COc1ccc(C(=O)NCc2ccccc2)cc1,5.3*,-3.9,0.7,7.3,-0.5,-8.7
CCCOC(=O)C1=C(C)NC2=C(C(=O)CC(c3ccccc3)C2)C1c1ccc(Cl)cc1Cl (stereo not drawn),2.1,21.9,0.0,3.9,.,.
C=CCC1C=CCC(CC=C)N1C(=O)c1ccccc1[N+](=O)[O-] (stereo not drawn),9.2*,-3.7,-0.3,1.1,0.3,-1.6
O=C(NC(=O)c1ccc(Cn2cc(C(F)(F)F)ccc2=O)cc1)Nc1cccnc1,5.2*,-7.8,-0.2,-0.2,-0.9,-11.1
CC1CCN(C(=O)CSc2nc3[nH]ncc3c(=O)[nH]2)CC1,7.7*,0.4,0.1,-5.3,0.5,9.6
Cc1c(C(=O)N2CCCCCC2)sc2ncn(Cc3ccccc3Cl)c(=O)c12,8.5*,-4.4,-0.1,1.2,-0.4,5.5
COC(=O)C1C(=O)NC(SCC(=O)Nc2ccc(OC)cc2)=C(C#N)C1c1ccccc1OC (stereo not drawn),-0.3,14.5,0.3,2.0,.,.
CCC1CCCCN1S(=O)(=O)c1cc(OC)c(Cl)cc1OC (stereo not drawn),5.6*,2.9,0.0,-1.6,-0.2,7.5
CCOC(=O)C1=C(C)NC2=C(C(=O)C(C(=O)OC)C(C)C2)C1c1ccccc1OC(C)C (stereo not drawn),5.2*!,-4.2,0.2,-8.7,1.0,4.8
CCOCCCNCC(=O)Nc1ccc(N2CCCC2)cc1,1.5,12.7,0.1,-51.1,.,.
CCOC(=O)N1CCN(S(=O)(=O)c2ccc(C(=O)Nc3nc(-c4ccc([N+](=O)[O-])cc4)cs3)cc2)CC1,1.0,0.5,0.0,2.1,.,.
CC1(C)CC(=O)C2=C(C1)N(c1ccccc1)C(=O)CC2c1ccccc1 (stereo not drawn),6.8*,13.2,0.0,1.9,-0.2,-7.3
CC(=O)C1=C(C)NC(SCC(N)=O)=C(C#N)C1c1cccc([N+](=O)[O-])c1 (stereo not drawn),9.3*,12.9,0.1,0.2,1.5,8.0
CC(C)=NNC(=O)c1ccc(Cl)cc1,11.6*,7.2,0.1,-34.5,0.2,1.8
O=C(CN1CC(=O)Oc2ccccc21)NCC1CCCO1 (stereo not drawn),13.2*,2.6,0.4,-18.1,-1.3,-9.3
CCS(=O)(=O)c1ccc2oc(=O)c(/C=C(\O)c3ccc(OC)cc3)nc2c1,-1.0,3.7,-0.1,-2.0,.,.
Cc1ccc(NC(=O)CSc2nnc(NC(=O)c3ccccc3[N+](=O)[O-])s2)cc1,-3.9,-16.6,0.0,-31.8,.,.

# Bioassay records deposited in PubChem BioAssay by The Scripps Research Institute Molecular Screening Center.
